# Laboratory results as given in PubChem BioAssay (NCI).
# The panel holds about 79,000 compounds, 15% with a hit somewhere; the sample as a whole holds those more often. Unmarked numbers belong to inactive results. The source made the active and inactive calls. Cut-off read from the data, not from the text of the source: active = growth inhibition above about 70%; inactive = the rest.
# What was measured:
# [1] = NCI Yeast Anticancer Drug Screen. Data for the rad52 strain (AID 147);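 note: 0% = growth of vehicle-treated control cultures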; details: S. cerevisiae rad52 mutant growth inhibition, hits give high values
# How it was run: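 Here a repair-compromised yeast strain receives each compound; its growth is then quantified and normalised to vehicle-only controls.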
# [2] = NCI Yeast Anticancer Drug Screen. Data for the wt1 strain (AID 149);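 note: 0% = growth of vehicle-treated wt1 cultures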; details: S. cerevisiae wt1 strain (SPY 50644) growth inhibition, hits give high values
# How it was run: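 Measured: growth of wt1 yeast under compound versus vehicle treatment, reported as inhibition.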
# [3] = NCI Yeast Anticancer Drug Screen. Data for the rad50EPP+ strain (AID 151);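 note: 0% = growth of vehicle-treated control cultures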; details: S. cerevisiae rad50 mutant strain, hits give high values
# How it was run: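 Read-out is yeast growth inhibition relative to vehicle; cells used were the rad50EPP+ strain.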
# [4] = NCI Yeast Anticancer Drug Screen. Data for the mgt1 strain (AID 153); details: S. cerevisiae mgt1 mutant growth inhibition, hits give high values
# How it was run: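 Measured: inhibition of mgt1 yeast growth by compound, normalized to vehicle-treated cultures.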
# [5] = NCI Yeast Anticancer Drug Screen. Data for the rad50 strain (AID 155);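 note: 0% = growth of vehicle-only cultures of the same strain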; details: S. cerevisiae rad50 strain growth inhibition, hits give high values
# How it was run: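 Growth of the mutant yeast was measured after compound exposure and referenced to vehicle-treated cultures.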
# [6] = NCI Yeast Anticancer Drug Screen. Data for the mec2-1 strain (AID 157); details: S. cerevisiae mec2-1 strain, hits give high values
# How it was run: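 Using mec2-1 yeast: add compound, measure growth, express inhibition versus vehicle-treated cultures.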
# [7] = NCI Yeast Anticancer Drug Screen. Data for the rad14 strain (AID 159);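 note: 0% = growth of vehicle-treated control cultures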; details: S. cerevisiae rad14 strain growth inhibition, hits give high values
# How it was run: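 Here, inhibition of yeast growth was measured after compound exposure, using a strain with a genetic defect in DNA damage repair and vehicle-treated cultures as the reference.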
# [8] = NCI Yeast Anticancer Drug Screen. Data for the sgs1 mgt1 strain (AID 161);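 note: 0% = growth of cultures given vehicle only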; details: S. cerevisiae sgs1 mgt1 strain, hits give high values
# How it was run: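 Yeast cells carrying a defined DNA-repair defect were exposed to test compounds. Growth inhibition was measured relative to vehicle-treated controls.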
# [9] = NCI Yeast Anticancer Drug Screen. Data for the CLN2oe strain (AID 163);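 note: 0% = growth of vehicle-only control cultures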; details: S. cerevisiae CLN2oe strain, hits give high values
# How it was run: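 Whole-cell yeast growth assay. A strain engineered for altered cell-cycle control received compound, and inhibition relative to vehicle-treated cultures was recorded.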
# [10] = NCI Yeast Anticancer Drug Screen. Data for the cln2 rad14 strain (AID 165);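 note: 0% = growth equal to vehicle treated cultures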; details: S. cerevisiae cln2 rad14 strain, hits give high values
# How it was run: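 Yeast strain cln2 rad14, bearing defects in cell cycle control and DNA repair, serves as the test system; values reflect growth inhibition compared with vehicle.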
# [11] = NCI Yeast Anticancer Drug Screen. Data for the bub3 strain (AID 167); details: S. cerevisiae bub3 mutant strain, hits give high values
# How it was run: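 Whole-cell yeast assay. The mutant strain was incubated with compounds, and growth inhibition was determined by comparison with vehicle-treated cells.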
# [12] = NCI Yeast Anticancer Drug Screen. Data for the wt2 strain (AID 169);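 note: 0% = growth of vehicle-treated yeast cultures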; details: S. cerevisiae wt2 strain growth inhibition, hits give high values
# How it was run: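 Treated yeast vs. vehicle-treated yeast: growth inhibition determined.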
# [13] = NCI Yeast Anticancer Drug Screen. Data for the mlh1 strain (AID 171);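 note: 0% = growth of vehicle-treated control cultures of the same strain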; details: S. cerevisiae mlh1 strain growth inhibition, hits give high values
# How it was run: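 A yeast strain with a defined genetic lesion serves as the test organism. Cultures receive compound or vehicle, and growth is measured.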
# [14] = NCI Yeast Anticancer Drug Screen. Data for the sgs1 strain (AID 173);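 note: 0% = growth of vehicle-only control cultures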; details: S. cerevisiae sgs1 mutant, hits give high values
# How it was run: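 A genetically defined yeast mutant is incubated with the test compound, and its growth is compared to that of the same strain given vehicle.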
# [15] = NCI Yeast Anticancer Drug Screen. Data for the mlh1 rad18 strain (AID 175); details: S. cerevisiae mlh1 rad18 strain growth inhibition, hits give high values
# How it was run: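 Steps: expose repair-defective yeast to compound; measure growth; express inhibition against vehicle-treated controls.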
# [16] = NCI Yeast Anticancer Drug Screen. Data for the rad18 strain (AID 177); details: S. cerevisiae rad18 mutant growth inhibition, hits give high values
# How it was run: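 Measured value is growth inhibition of a yeast strain bearing a DNA repair alteration, referenced to vehicle-treated cells.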
# [17] = at 5.0 µM (retest, dose inferred, filed as 0.5)
# [18] = at 50.0 µM (retest, dose inferred, filed as 5.0)
smiles,measurement,setting,value
CC(C)/C(Cl)=N\OC(=O)Nc1ccc(F)cc1F,growth inhibition,[1]; at 1.2 µM,1%
same,growth inhibition,[1]; at 3.7 µM,7%
same,growth inhibition,[1]; at 11.0 µM,15%
same,growth inhibition,[1]; at 33.0 µM,28%
same,growth inhibition,[1]; at 100.0 µM,75% (active)
same,growth inhibition,[2]; at 1.2 µM,2%
same,growth inhibition,[2]; at 3.7 µM,1%
same,growth inhibition,[2]; at 11.0 µM,-2%
same,growth inhibition,[2]; at 33.0 µM,-1%
same,growth inhibition,[2]; at 100.0 µM,6%
same,growth inhibition,[3]; at 1.2 µM,7%
same,growth inhibition,[3]; at 3.7 µM,13%
same,growth inhibition,[3]; at 11.0 µM,25%
same,growth inhibition,[3]; at 33.0 µM,54%
same,growth inhibition,[3]; at 100.0 µM,85% (active)
same,growth inhibition,[4]; at 1.2 µM,3%
same,growth inhibition,[4]; at 3.7 µM,1%
same,growth inhibition,[4]; at 11.0 µM,4%
same,growth inhibition,[4]; at 33.0 µM,13%
same,growth inhibition,[4]; at 100.0 µM,96% (active)
same,growth inhibition,[5]; at 1.2 µM,2%
same,growth inhibition,[5]; at 3.7 µM,8%
same,growth inhibition,[5]; [17],2%
same,growth inhibition,[5]; at 11.0 µM,15%
same,growth inhibition,[5]; at 33.0 µM,32%
same,growth inhibition,[5]; [18],78% (active)
same,growth inhibition,[5]; at 50.0 µM,6.55%
same,growth inhibition,[5]; at 100.0 µM,80% (active)
same,growth inhibition,[6]; at 1.2 µM,5%
same,growth inhibition,[6]; at 3.7 µM,9%
same,growth inhibition,[6]; [17],4%
same,growth inhibition,[6]; at 11.0 µM,13%
same,growth inhibition,[6]; at 33.0 µM,28%
same,growth inhibition,[6]; [18],83% (active)
same,growth inhibition,[6]; at 50.0 µM,72.4% (active)
same,growth inhibition,[6]; at 100.0 µM,95% (active)
same,growth inhibition,[7]; at 1.2 µM,0%
same,growth inhibition,[7]; at 3.7 µM,3%
same,growth inhibition,[7]; at 11.0 µM,9%
same,growth inhibition,[7]; at 33.0 µM,17%
same,growth inhibition,[7]; at 100.0 µM,37%
same,growth inhibition,[8]; [17],-12%
same,growth inhibition,[8]; [18],69%
same,growth inhibition,[8]; at 50.0 µM,70.8% (active)
same,growth inhibition,[9]; at 1.2 µM,7%
same,growth inhibition,[9]; at 3.7 µM,11%
same,growth inhibition,[9]; at 11.0 µM,12%
same,growth inhibition,[9]; at 33.0 µM,12%
same,growth inhibition,[9]; at 100.0 µM,24%
same,growth inhibition,[10]; [17],-1%
same,growth inhibition,[10]; [18],38%
same,growth inhibition,[10]; at 50.0 µM,44.8%
same,growth inhibition,[11]; at 1.2 µM,23%
same,growth inhibition,[11]; at 3.7 µM,38%
same,growth inhibition,[11]; [17],27%
same,growth inhibition,[11]; at 11.0 µM,70% (active)
same,growth inhibition,[11]; at 33.0 µM,90% (active)
same,growth inhibition,[11]; [18],97% (active)
same,growth inhibition,[11]; at 50.0 µM,82.1% (active)
same,growth inhibition,[11]; at 100.0 µM,98% (active)
same,growth inhibition,[12]; at 1.2 µM,0%
same,growth inhibition,[12]; at 3.7 µM,0%
same,growth inhibition,[12]; at 11.0 µM,2%
same,growth inhibition,[12]; at 33.0 µM,12%
same,growth inhibition,[12]; at 100.0 µM,63%
same,growth inhibition,[13]; at 1.2 µM,0%
same,growth inhibition,[13]; at 3.7 µM,6%
same,growth inhibition,[13]; at 11.0 µM,9%
same,growth inhibition,[13]; at 33.0 µM,16%
same,growth inhibition,[13]; at 100.0 µM,53%
same,growth inhibition,[14]; at 1.2 µM,-1%
same,growth inhibition,[14]; at 3.7 µM,0%
same,growth inhibition,[14]; at 11.0 µM,4%
same,growth inhibition,[14]; at 33.0 µM,27%
same,growth inhibition,[14]; at 100.0 µM,83% (active)
same,growth inhibition,[15]; [17],-29%
same,growth inhibition,[15]; [18],69%
same,growth inhibition,[15]; at 50.0 µM,58%
same,growth inhibition,[16]; at 1.2 µM,-3%
same,growth inhibition,[16]; at 3.7 µM,-1%
same,growth inhibition,[16]; at 11.0 µM,4%
same,growth inhibition,[16]; at 33.0 µM,17%
same,growth inhibition,[16]; at 100.0 µM,79% (active)
